{"source": "PubChem BioAssay (Tox21)", "note": "Inconclusive results are not listed. A call without a number means that no potency is given here. Values without a mark were called inactive. Active and inactive are the calls of the source. Calls follow the shape of the dose curve; as a rule, active = well fitted inhibition curve with a large enough effect in the repeat runs; inconclusive = weak or mixed curves; inactive = flat fitted curve, though single readings scatter.", "data": [{"biological_target": "Voltage-gated inwardly rectifying potassium channel KCNH2 (Homo sapiens) (UniProt Q12809)", "sequence (Q12809 whole entry, looked up)": "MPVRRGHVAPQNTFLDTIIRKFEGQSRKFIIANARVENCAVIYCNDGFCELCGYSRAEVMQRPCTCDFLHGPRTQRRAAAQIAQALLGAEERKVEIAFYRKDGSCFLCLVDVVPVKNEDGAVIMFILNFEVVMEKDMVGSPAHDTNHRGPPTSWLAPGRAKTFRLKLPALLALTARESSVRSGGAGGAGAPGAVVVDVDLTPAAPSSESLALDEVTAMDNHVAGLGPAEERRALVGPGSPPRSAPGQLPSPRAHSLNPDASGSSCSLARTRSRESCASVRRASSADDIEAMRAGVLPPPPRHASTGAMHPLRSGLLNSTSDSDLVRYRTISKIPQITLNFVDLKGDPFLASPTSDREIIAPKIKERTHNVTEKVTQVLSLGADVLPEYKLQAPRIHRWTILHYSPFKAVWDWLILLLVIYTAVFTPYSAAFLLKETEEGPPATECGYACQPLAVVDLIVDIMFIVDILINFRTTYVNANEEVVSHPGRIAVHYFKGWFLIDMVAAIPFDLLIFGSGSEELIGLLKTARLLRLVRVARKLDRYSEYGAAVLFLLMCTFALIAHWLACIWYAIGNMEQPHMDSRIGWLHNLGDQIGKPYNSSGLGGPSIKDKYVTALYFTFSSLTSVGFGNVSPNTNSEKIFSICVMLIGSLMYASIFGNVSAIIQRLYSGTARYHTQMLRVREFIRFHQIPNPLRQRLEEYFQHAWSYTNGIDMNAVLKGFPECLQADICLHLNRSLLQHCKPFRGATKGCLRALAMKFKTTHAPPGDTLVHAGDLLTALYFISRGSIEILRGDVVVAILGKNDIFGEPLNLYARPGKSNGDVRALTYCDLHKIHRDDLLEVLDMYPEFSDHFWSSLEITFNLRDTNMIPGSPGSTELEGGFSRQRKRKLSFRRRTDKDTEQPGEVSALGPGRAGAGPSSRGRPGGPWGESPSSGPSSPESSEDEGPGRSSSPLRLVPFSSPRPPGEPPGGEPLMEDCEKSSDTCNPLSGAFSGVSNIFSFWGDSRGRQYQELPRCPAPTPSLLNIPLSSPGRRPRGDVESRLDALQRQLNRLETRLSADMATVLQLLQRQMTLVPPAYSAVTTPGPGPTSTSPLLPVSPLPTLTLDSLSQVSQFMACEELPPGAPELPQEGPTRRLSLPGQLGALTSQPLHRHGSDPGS", "assay": "Human Ether-a-go-go-Related Gene (hERG) channel small molecule antagonists: fluorescence cell-based qHTS assay (AID 1671200); also: nearly all actives have a fitted effect of over 50% in size", "details": "hERG-U2OS cells, FluxOR thallium flux fluorescence; series mostly up to 76.8 µM", "text": "National Center for Advancing Translational Sciences [NCATS]\nU.S. Environmental Protection Agency [EPA]\nNational Institutes of Environmental Health Sciences [NIEHS]\nNational Toxicology Program [NTP]\nU.S. Food and Drug Administration [FDA]\nMutations in the hERG channel cause Long QT (LQT) syndrome. LQT syndrome is a cardiac disorder which can cause ventricle arrhythmia and sudden death. Additionally, compounds which block the hERG channel can cause acquired LQT syndrome. Several FDA approved drugs have been removed from the market due to their hERG blocking activity. A cell-based hERG channel inhibition assay can be used to screen chemical compounds that inhibit hERG channel. This assay measures hERG channel activity using thallium ions as surrogate ions to measure potassium into the cells.\nTox21 Assay Protocol Summary:\nhERG-U2OS cells were resuspended in culture medium and dispensed into 1536-well, black wall/clear-bottom plates at 1000cells/well/3uL using a Multidrop Combi dispenser (Thermo Fisher, Waltham, MA). After plates were incubated at 37 C overnight, 3 uL of Loading Buffer provided by FluxOR II Potassium Ion Channel Assay kit (Thermo, Carlsbad, CA) was added to each well. The assay plates were then incubated at room temperature in the dark for 1h. […] After the assay plates were incubated at room temperature for 10 min, 1 uL of Stimulus Buffer provided by FluxOR II Potassium Ion Channel Assay kit was added into each well and fluorescence intensity (480nm excitation/540nm emission) was continuously measured for 2 min at 1 second intervals using a Functional Drug Screening System (FDSS) 7000EX kinetic plate reader (Hamamatsu, Japan).", "values": [{"smiles": "CC(C)=CCCC(C)CC(=O)O", "note": "(stereo not given)", "Potency": "inactive"}, {"smiles": "C[N+](C)(C)CCCCCC[N+](C)(C)C", "Potency": "inactive"}, {"smiles": "N[C@@H](C(=O)N[C@@H]1C(=O)N2C(C(=O)O)=C(Cl)CS[C@H]12)c1ccccc1", "activity change, negative = inhibition": "-6.12% [at 6.97 µM]"}, {"smiles": "CCCCCCCCCCCCCC=O", "activity change, negative = inhibition": "-8.57% [at 6.97 µM]"}, {"smiles": "C[C@H]1C[C@@H](O)CC(C)(C)C1", "Potency": "inactive"}, {"smiles": "CCOC(=O)C(=O)OCC", "Potency": "inactive"}, {"smiles": "C=C[Si](OC(=C)C)(OC(=C)C)OC(=C)C", "Potency": "inactive"}, {"smiles": "COc1ccc2c(c1)c(CC(=O)OCC(=O)O)c(C)n2C(=O)c1ccc(Cl)cc1", "Potency": "inactive"}, {"smiles": "COCCc1ccc(OCC(O)CNC(C)C)cc1", "note": "(stereo not given)", "Potency": "inactive"}, {"smiles": "CCC(C)C1CCCCC1=O", "note": "(stereo not given)", "Potency": "inactive"}, {"smiles": "NC(=O)c1ccc(N)cc1", "Potency": "inactive"}, {"smiles": "O=C1CCCCCCCCCCCN1", "Potency": "inactive"}, {"smiles": "CC(C)(O)C#CC(C)(C)O", "Potency": "inactive"}, {"smiles": "NC(=O)Nc1ccccc1", "Potency": "inactive"}, {"smiles": "CC/C=C\\CC/C=C/CO", "Potency": "inactive"}, {"smiles": "O=c1cc(CO)occ1O", "Potency": "inactive"}, {"smiles": "CC1=CC(C)C(C=O)CC1", "note": "(stereo not given)", "Potency": "inactive"}, {"smiles": "CC(C)(c1ccc(O)cc1)c1ccc(O)cc1", "Potency": "inactive"}, {"smiles": "C=C(C)CS(=O)(=O)O", "Potency": "inactive"}, {"smiles": "O=C1CCCC(=O)C1", "Potency": "inactive"}, {"smiles": "CCCCCCCCCCCCCCCCC", "Potency": "inactive"}, {"smiles": "CCN(Cc1ccncc1)C(=O)C(CO)c1ccccc1", "note": "(stereo not given)", "Potency": "inactive"}, {"smiles": "CCN1CCC[C@H]1CNC(=O)c1cc(S(N)(=O)=O)ccc1OC", "Potency": "inactive"}, {"smiles": "Nc1ccc(S(=O)(=O)Nc2ccnn2-c2ccccc2)cc1", "activity change, negative = inhibition": "4.06% [at 15.8 µM]"}, {"smiles": "CC(C)CNCC(C)C", "Potency": "inactive"}, {"smiles": "CN1N=C(C(N)=O)CCC1=O", "Potency": "inactive"}, {"smiles": "CC(C)(O)C(=O)c1ccccc1", "Potency": "inactive"}, {"smiles": "Cc1cnc(NS(=O)(=O)c2ccc(N)cc2)nc1", "Potency": "inactive"}, {"smiles": "CCCC(=O)O[C@]1(C(=O)CO)CC[C@H]2[C@@H]3CCC4=CC(=O)CC[C@]4(C)[C@H]3[C@@H](O)C[C@@]21C", "Potency": "inactive"}, {"smiles": "O=C(O)CCCl", "Potency": "inactive"}, {"smiles": "CCS(=O)(=O)c1ccc(OC)c(C(=O)OC)c1", "Potency": "inactive"}, {"smiles": "CCCCC(CC)COC(=O)c1ccccc1O", "note": "(stereo not given)", "Potency": "inactive"}, {"smiles": "N#Cc1ccc(C2CCCc3cncn32)cc1", "note": "(stereo not given)", "Potency": "inactive"}, {"smiles": "CCN1CCC[C@H]1CNC(=O)c1c(O)c(Cl)cc(Cl)c1OC", "Potency": "inactive"}, {"smiles": "CC(=O)OCC(=O)[C@@]1(O)CCC2C3CCC4=CC(=O)CC[C@]4(C)C3[C@@H](O)C[C@@]21C", "note": "(stereo not given in full)", "Potency": "inactive"}, {"smiles": "c1ccc([C@H]2CN3CCSC3=N2)cc1", "Potency": "inactive"}, {"smiles": "O=c1n(CCO)c(=O)n(CCO)c(=O)n1CCO", "Potency": "inactive"}, {"smiles": "OCCOc1ccc(OCCO)cc1", "Potency": "inactive"}, {"smiles": "CCC(=O)OC(C)c1ccccc1", "note": "(stereo not given)", "Potency": "inactive"}, {"smiles": "CCCCOCCOCCOCCCC", "Potency": "inactive"}]}]}
